Test results as given in patent publication US20040191812, “Target-dependent transcription using deletion mutants of N4 RNA polymerase” (published 2004).

How the values were obtained:
[1] = molecular target: T1, N4 mini-vRNAP (His-tagged) (Bacteriophage N4, UniProt Q859P9 SEQ:34-1143); experiment: filter; two orders of magnitude reduction; settings: tags: N-terminal hexahistidine (pBAD); label: 32P end-label; hairpin, 8 bp stem; ssDNA; [none]
T1 chain: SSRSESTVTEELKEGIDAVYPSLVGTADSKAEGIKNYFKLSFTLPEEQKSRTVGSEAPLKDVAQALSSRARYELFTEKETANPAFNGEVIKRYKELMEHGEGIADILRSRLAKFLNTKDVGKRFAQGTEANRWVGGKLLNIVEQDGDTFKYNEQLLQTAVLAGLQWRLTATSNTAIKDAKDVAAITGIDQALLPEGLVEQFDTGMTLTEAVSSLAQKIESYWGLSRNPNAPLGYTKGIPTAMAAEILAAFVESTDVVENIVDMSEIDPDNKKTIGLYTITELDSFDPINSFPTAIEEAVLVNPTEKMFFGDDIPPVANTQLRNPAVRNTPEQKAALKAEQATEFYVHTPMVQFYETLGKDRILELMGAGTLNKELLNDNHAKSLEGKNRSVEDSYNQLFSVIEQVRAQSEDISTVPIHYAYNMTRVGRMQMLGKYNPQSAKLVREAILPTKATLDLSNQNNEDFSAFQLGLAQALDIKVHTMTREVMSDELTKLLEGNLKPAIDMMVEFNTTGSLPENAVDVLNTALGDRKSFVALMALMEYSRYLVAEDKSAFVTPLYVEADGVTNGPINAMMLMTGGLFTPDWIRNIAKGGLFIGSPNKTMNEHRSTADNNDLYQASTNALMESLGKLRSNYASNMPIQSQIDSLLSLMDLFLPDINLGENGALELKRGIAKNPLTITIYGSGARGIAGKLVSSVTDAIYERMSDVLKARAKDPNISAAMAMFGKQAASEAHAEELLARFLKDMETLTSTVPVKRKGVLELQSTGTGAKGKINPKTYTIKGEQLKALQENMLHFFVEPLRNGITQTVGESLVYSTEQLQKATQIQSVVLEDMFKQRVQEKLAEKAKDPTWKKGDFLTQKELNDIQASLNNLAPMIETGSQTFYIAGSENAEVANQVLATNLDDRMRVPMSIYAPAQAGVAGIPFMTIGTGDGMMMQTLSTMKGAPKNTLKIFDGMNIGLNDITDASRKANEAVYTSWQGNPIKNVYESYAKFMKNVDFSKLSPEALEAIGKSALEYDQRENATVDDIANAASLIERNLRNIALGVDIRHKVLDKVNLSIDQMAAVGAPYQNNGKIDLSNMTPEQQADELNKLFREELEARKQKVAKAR

[2] = molecular target: T1, N4 mini-vRNAP (His-tagged); experiment: filter; further one order of magnitude reduction; settings: tags: N-terminal hexahistidine (pBAD); label: 32P end-label; hairpin; ssDNA; [none]

| Sequence | binding signal [1] | binding signal [2] |
| --- | --- | --- |
| TCCAAAAGAAGCGGAGCTTCTTT | ~100 fold lower affinity than wild type | – |
| TCCAAAAGAAGCGGAGCTTCTTTTG | – | ~1000 fold lower affinity than wild type |
